Data taken from PubChem BioAssay AID1851 (National Center for Advancing Translational Sciences (NCATS), 2009).
Among all 16,000 compounds or so, about 5,100 (32%) were called active. About 25% were inconclusive and are not listed. The list shows a part of the results. Unmarked numbers belong to inactive results. The call rests on the fitted dose curve; in most records, active means well fitted curve in the direction sought with a large enough effect; inconclusive means small, poorly fitted or top-dose-only effect, or effect the other way; inactive means no such curve, though single readings can be large or run the other way.

What follows are compounds tested against Cytochrome P450 3A4 (Homo sapiens) (UniProt P08684) (assay: Cytochrome panel assay with activity outcomes). Settings: recombinant CYP, pro-luciferin dealkylation, luminescence, p450-cyp3a4; series mostly up to 57.1 µM; activity, negative = inhibition: at the top concentration.
On the % scale 0 is the no-effect control and ±100 the full control effect.

Cytochrome P450 3A4 (Homo sapiens), sequence (P08684 whole entry, looked up): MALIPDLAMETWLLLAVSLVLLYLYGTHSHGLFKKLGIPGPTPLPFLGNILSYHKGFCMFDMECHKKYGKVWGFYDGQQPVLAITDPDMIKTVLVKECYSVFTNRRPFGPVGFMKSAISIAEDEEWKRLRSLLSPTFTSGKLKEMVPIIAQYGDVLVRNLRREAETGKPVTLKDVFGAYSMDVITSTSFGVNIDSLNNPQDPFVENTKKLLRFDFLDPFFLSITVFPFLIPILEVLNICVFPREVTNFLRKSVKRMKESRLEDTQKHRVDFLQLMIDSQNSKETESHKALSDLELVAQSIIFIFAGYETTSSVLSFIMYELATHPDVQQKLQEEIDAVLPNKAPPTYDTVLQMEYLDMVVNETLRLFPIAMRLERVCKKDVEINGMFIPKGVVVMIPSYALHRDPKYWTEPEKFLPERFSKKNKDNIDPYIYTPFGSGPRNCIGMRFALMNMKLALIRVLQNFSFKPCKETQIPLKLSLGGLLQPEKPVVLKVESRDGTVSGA

Row | Compound | activity, negative = inhibition | AC50
1 | CN(C)S(=O)(=O)Oc1cccc(C(=O)Nc2ccc(Cl)c(Cl)c2)c1 |  | 25.1 µM (active)
2 | COc1ccc(CNc2cc(-c3ccoc3)ncn2)c(OC)c1 |  | 15.8 µM (active)
3 | O=P(O)(CCc1ccccc1)C(O)c1ccccc1 (stereo not drawn) | 2.84% [at 11.4 µM] | 
4 | CNc1oc(C)nc1S(=O)(=O)c1ccc(C)cc1 | -16.1% | 
5 | COc1ccc(OC)c(CNC(=O)CCNC(=O)Cn2ccc3ccccc3c2=O)c1 | 5.01% [at 2.29 µM] | 
6 | CSc1nc(N)c2ncn([C@H]3O[C@H](COP(=O)(O)OP(=O)(O)O)[C@@H](O)[C@@H]3O)c2n1 | -11.3% | 
7 | COc1ccc(Cc2ccccc2C(=O)O)c2ccccc12 | -12.8% [at 11.4 µM] | 
8 | CN(CCO)c1nc(N)c2c(N)nc3c(c2c1C#N)CC(=O)N3C1CCCC1 |  | 10 µM (active)
9 | CSc1nc(Oc2ccc(=O)[nH]n2)nc(N(C)C)n1 | -5.03% | 
10 | COc1ccc(-n2cnnc2)cc1 | -29.4% | 
11 | CC(=O)NC1(c2cccc(F)c2)CCN(CC(=O)NC(C)C)CC1 | -4.95% | 
12 | Cc1ccc(/C=C/C(=O)NC(=S)Nc2ccccc2C(=O)NC2CCCCC2)cc1 |  | 8.91 µM (active)
13 | COc1ccc(CNc2ncncc2-c2cccc(C#N)c2)c(OC)c1 |  | 0.316 µM (active)
14 | c1ccc(CNc2ncnc3ccc(-c4ccc5c(c4)OCO5)cc23)cc1 |  | 2 µM (active)
15 | NCc1ccc(C(=O)O)cc1 | -14.2% [at 11.4 µM] | 
16 | CC(=O)c1cc2c(cc1NC(=O)c1c(-c3ccccc3)noc1C)OCO2 |  | 1.58 µM (active)
17 | CCc1cc2cc(C)c(C)cc2nc1SCC(=O)NNC(=O)c1ccco1 |  | 8.91 µM (active)
18 | CC(=O)Nc1sc2c(c1CN1CCN(C)CC1)CCCC2 |  | inactive
19 | O=C(Cn1nnc2ccccc21)N/N=C\C=C\c1ccccc1 | -3.42% | 
20 | NC(N)=Nc1nc(CCN2C(=O)c3ccccc3C2=O)cs1 | 6.93% | 

Row | Compound | activity, negative = inhibition | AC50
21 | Cc1cnc(CNc2nc(-c3ccoc3)nc3ccccc23)cn1 |  | 12.6 µM (active)
22 | COc1ccc(/C=C2\CCCC3C2=NN(C(=O)c2ccco2)C3c2ccc(OC)c(OC)c2)cc1OC (stereo not drawn) |  | 7.94 µM (active)
23 | CCOc1ccc2nc(NC(=O)c3ccc(S(=O)(=O)N4CCOCC4)cc3)sc2c1 | -15% | 
24 | CC(OC(=O)Cn1c(C(F)(F)F)nc2ccccc21)C(N)=O (stereo not drawn) | -0.0989% | 
25 | Cc1ccccc1NC1=NC(=S)N(c2ccccc2)C12CCOC(C)(C)C2 (stereo not drawn) |  | 10 µM (active)
26 | O=C1Nc2ccc([N+](=O)[O-])cc2C1(O)N1CCCCCC1 (stereo not drawn) |  | 3.55 µM (active)
27 | C[C@@]12C[C@H](O)[C@@H]3[C@H](CCC4=CC(=O)CC[C@]43C)[C@H]1CC[C@@H]2c1csc(N)n1 |  | 2.51 µM (active)
28 | CCOC(=O)C(=CNc1ncccc1C)C(=O)OCC |  | 12.6 µM (active)
29 | Cc1cccc(CSCCNC(=O)c2ccc(N(C)S(=O)(=O)c3ccccc3)cc2)c1 |  | 3.98 µM (active)
30 | CCc1sc(-c2c(C#N)c(N)nc3c2CCCCCC3)cc1[N+](=O)[O-] | -20.1% [at 2.29 µM] | 
31 | CC(O)CN(CCC(N)=O)CCC(N)=O (stereo not drawn) | 2.63% | 
32 | Cc1ccccc1-c1nccc(NCCN2CCOCC2)n1 |  | 25.1 µM (active)
33 | COc1ccccc1CNc1ccnc(-c2ccoc2)n1 |  | 2.51 µM (active)
34 | CC[N+](C)(CC)CCN1C(=O)c2ccccc2S1(=O)=O | 6.19% [at 11.4 µM] | 
35 | CN1CCN(c2ncncc2-c2ccoc2)CC1 |  | 7.94 µM (active)
36 | Cc1ccc(OCCNC(=O)c2cc(-n3cnnc3)ccc2Cl)cc1C |  | 7.94 µM (active)
37 | Oc1c(C(O)(c2ccccc2)c2ccc3ccccc3c2O)ccc2ccccc12 | -13.3% [at 11.4 µM] | 
38 | O=C(CSc1nnc2sc3ccccc3n12)NCc1ccco1 | -18.1% [at 11.4 µM] | 
39 | COC(=O)C/C=C\[C@@H](C)[C@@H]1C=C[C@H](OC(C)=O)[C@H](COC(C)=O)O1 | -23.4% [at 11.4 µM] | 
40 | COc1ccc(CCN2C(=NC(=O)CCC(=O)O)SC3CS(=O)(=O)CC32)cc1 (stereo not drawn) | 8.98% | 

Row | Compound | activity, negative = inhibition | AC50
41 | CCCCCCCCCCCCCCC/C=C\[C@H](O)[C@@H](NC(=O)CCCCCCCCCCCCC)OC (tested in a mixture with another compound) | 15.6% | 
42 | O=C1Nc2ccccc2Nc2ncccc21 | 16% | 
43 | O=C(C1CCN(S(=O)(=O)N2CCOCC2)CC1)N1CCN(c2ccccc2)CC1 | -27.5% | 
44 | O=C(Nc1ccc(N2CCCCC2)cc1)c1cncc(Br)c1 |  | 1.41 µM (active)
45 | O=C(C1CCN(S(=O)(=O)c2cccc3nsnc23)CC1)N1CCCc2ccccc21 |  | 14.1 µM (active)
46 | O=C(CSc1ccc(Cl)cc1)Nc1cccc(NC(=O)c2ccco2)c1 | -17.5% [at 11.4 µM] | 
47 | CC[C@@]1([N+](=O)[O-])C[C@H]2C=C[C@@H]1C2 | -4.49% [at 11.4 µM] | 
48 | O=c1cc(N2CCCCC2)c(-c2ccccc2)nn1Cc1ccccc1Cl |  | 10 µM (active)
49 | c1ccc(-c2ccc(N3CC[C@@]4(CCCNC4)C3)cc2)cc1 | -22% | 
50 | CCOc1ccccc1C1C(C(N)=O)=C(C)Nc2nc(-c3ccc(OC)cc3)nn21 (stereo not drawn) |  | 12.6 µM (active)
51 | COc1ccc(NC(=O)CCOc2ccccc2)cc1 |  | 15.8 µM (active)
52 | c1cc(CSSCc2ccncc2)ccn1 |  | 2.51 µM (active)
53 | N#CC(=C1CCCC1)c1nc(-c2ccccc2)cs1 |  | 15.8 µM (active)
54 | O=c1c(-c2cccs2)nc2cnc(N3CCNCC3)nc2n1-c1ccccc1 |  | 25.1 µM (active)
55 | Nc1ccc(Oc2ccc3nc(-c4ccccc4)c(-c4ccc([N+](=O)[O-])cc4)nc3c2)cc1 |  | 3.55 µM (active)
56 | O=C(Cc1ccccc1I)Nc1ccccc1 | -28.6% | 
57 | COc1cccc(-c2cncnc2NCc2ccc(OC)cc2OC)c1 |  | 0.501 µM (active)
58 | Cn1c(=O)c2[nH]c([C@@H]3CC(=O)C[C@H](c4nc5c([nH]4)c(=O)n(C)c(=O)n5C)N3)nc2n(C)c1=O | 2.95% [at 11.4 µM] | 
